A selection: hits, their analogues and other compounds. The true share with any hit is near 14%.
HCMV inh: blocks human cytomegalovirus replication; HFF cells, HCMV-luciferase reporter, 72 h; active compounds read low; activity change, negative = inhibition, % at 57.5 µM; hit rate 4.5% among 410,000; in the data active = activity change below about -60%; inconclusive = no clear call, values can overlap the other calls; inactive = above about -39%
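HFF cells seeded 16 h at 37C, treated with compounds, infected with luciferase-reporter HCMV at MOI 1 PFU/cell; luciferase read at 72 h post infection, normalized to buffer-only and Salinomycin controls.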
HCV inh: inhibitors of hepatitis C virus infection; Huh7.5.1 HCVcc-Cre infection, luciferase reporter, 44 h; Potency, µM (top dose mostly 41.8 µM), without a hit: at the highest dose activity change, negative = inhibition, usual class: inhibitors; hit rate 3.4% among 340,000; also: potency is read from the fitted curve at half-maximal effect
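Whole-lifecycle infectious HCVcc-Cre system; cells 1,000/well, compound then virus (~0.5 moi) added 4 h after plating, 44 h culture. Luciferase read 15 sec following 15 min substrate incubation, room temp.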
Pf growth 96h: inhibits malaria parasite growth, 96 h; hit rate 6.9% among 320,000; P. falciparum luciferase reporter growth, 96 h; Potency, µM (top dose mostly 28.7 µM), for the others: top-dose activity change, negative = inhibition, usual class: inhibitors; also: potency is read from the fitted curve at half-maximal effect
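Readout is luminescence from an integrated firefly luciferase in P. falciparum. Red cells, 2% hematocrit and 0.05% parasitemia final, were cultured with compound through two parasite generations (96 hours) at 37 C, 5% CO2.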
LASV entry inh: blocks Lassa virus binding to or entry into cells; Lassa virus pseudotype entry inhibition, cell reporter; Potency, µM (series often up to 37.9 µM), without a hit: top-dose activity change, negative = inhibition, most hits filed as inhibitors; hit rate 1.2% among 300,000; AID 540256; calls by dose curve; tested in HEK293 cells; also: potency is read from the fitted curve at half-maximal effect; nearly all actives have a fitted effect of over 50% in size
MARV entry inh: inhibitors of Marburg virus binding or cell entry. Marburg virus pseudotyped entry inhibition, cell reporter. Potency, µM (titrated, usually from 37.8 µM), for inactives: at the highest dose activity change, negative = inhibition, most hits filed as inhibitors. hit rate 1.8% among 300,000; calls by dose curve; tested in HEK293 cells; also: potency is read from the fitted curve at half-maximal effect
Pf growth 48h: inhibits P. falciparum growth in the first generation, 48 h; AID 504832; hit rate 5.9% among 310,000; P. falciparum luciferase growth in erythrocytes, 48 h; Potency, µM (titrated, usually from 28.7 µM), without a hit: at the highest dose activity change, negative = inhibition, usual class: inhibitors; also: potency is read from the fitted curve at half-maximal effect
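First compound was added to culture medium, then infected red cells at 0.1% parasitemia and 2% hematocrit (final). After incubation at 37 C under 5% CO2, luciferase detection reagent was dispensed and light output recorded.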
The depositor's hits bear a star; ? = inconclusive; / = no result given; [ ] = dose if it differs, or a comment. Unless noted, calls follow the shape of the dose curve; as a rule, active = well fitted inhibition curve with a large enough effect; inconclusive = small, poorly fitted or top-dose-only effect, or another doubt; inactive = no such curve, though single readings can be large or run the other way. % is scaled to controls: 0 for no effect and ±100 for the full control effect.

SMILES	HCMV inh	HCV inh	Pf growth 96h	LASV entry inh	MARV entry inh	Pf growth 48h
O=c1[nH]c2ccccc2nc1-c1nnnn1Cc1ccccc1	0	/	/	/	/	/
CCOc1ccccc1NC(=S)Nc1ccccc1F	-4	6%	13µM*	0%	-1%	1%
O=C(CCCN1C(=O)/C(=C\c2cccs2)SC1=S)NNC(=O)c1ccncc1	-61*	6%	8%	?	-27%[46.1 µM]	0%
CC(=O)c1cccc(NC(=O)C2CCCN2S(=O)(=O)c2cccs2)c1 (stereo not drawn)	-2	/	/	/	/	/
CC1(C)CC(=O)C=C(NCCc2c[nH]c3ccccc23)C1	57	6%	1%	?	23%[46.1 µM]	-3%
CCOc1ccc(CCNC(=O)CCS(=O)(=O)c2ccc(Cl)cc2)cc1OCC	9	-26%	?	-16%	1%	3%
CCC(CC)C(=O)c1c[nH]c(C(=O)NCC2CCCO2)c1 (stereo not drawn)	2	15%	2%	7.1µM*	1%	3%
Cc1ccn2cc(-c3ccc4c(c3)NC(=O)CO4)nc2c1	-84*	1%	182%	/	/	313%
CCCCCCCn1ccc(=N)cc1	-91*	0.56µM*	/	?	?	0.93µM*
CN(Cc1cccs1)C(=O)c1cc(S(=O)(=O)N2CCOCC2)ccc1N1CCCC1	-34	3%	12%	/	/	-7%
COC(=O)c1ccc(OC)c(CSc2nnc(-c3ccc(C)cc3)o2)c1	-3	-5%	/	?	14%[46.1 µM]	/
COc1cc([N+](=O)[O-])cc(/C=N/NC(=O)c2cccnc2)c1O	-88*	16%	?	/	/	1%
CC(C)c1ccc(NC(=O)CSc2n[nH]c(=O)n2Cc2ccco2)cc1	-17	?	13µM*	/	/	?
O=C(C1CCOCC1)N1CC(=O)N2[C@@H](CO)[C@H](c3ccc(Br)cc3)[C@@H]2C1	-2	/	/	/	/	/
COc1ccc(Cn2c(=O)n(Cc3ccco3)c(=O)c3oc4ccccc4c32)cc1	-31	/	/	2%[46.1 µM]	/	/
O=C(NNC(=O)c1ccccc1O)c1ccc(Cl)c(S(=O)(=O)N2CCCCC2)c1	-39	-6%	0%	3%	?	-25%
CCOC(=O)c1c(C)[nH]c(C)c1S(=O)(=O)N1CCC(C(=O)NCc2ccc(N(C)C)cc2)CC1	0	/	/	3%[46.1 µM]	/	/
O=c1[nH]ccc2c([N+](=O)[O-])cccc12	7	5%	32%	/	/	18%
CNc1ccc(/C=C2\COc3ccccc3C2=O)cc1[N+](=O)[O-]	0	-14%	15%	1%	?	/
O=S(=O)(NC1CCCC1)c1ccc(S(=O)(=O)N2CCCN(Cc3ccccc3)C2)cc1	-23	?	/	?	5.8µM*	?
Cc1ccc(C)c(NC(=O)Cn2c(=O)n(CC(=O)NCCc3ccccc3)c(=O)c3ccccc32)c1	-5	/	/	19%[46.1 µM]	0%[46.1 µM]	/
COc1ccc(/C=N/NC(=O)c2ccncc2)cc1Cn1nc([N+](=O)[O-])c(Br)c1C	-33	17%	4.1µM*	-13%	?	?
CC(=O)c1c(C)nc2sc3c(=N)n(N)cnc3c2c1-c1ccc(Cl)cc1	?	?	13µM*	-20%	?	?
COc1ccccc1NC(=O)C(=O)NCC(c1ccco1)N1CCc2ccccc21 (stereo not drawn)	-4	?	?	?	-24%	12µM*
COc1ccc(Cn2c(SCc3ccc(C(=O)NCc4ccc(C)cc4)cc3)nc3cccnc32)cc1	-21	/	/	/	-7%[46.1 µM]	/
SMILES	HCMV inh	HCV inh	Pf growth 96h	LASV entry inh	MARV entry inh	Pf growth 48h
COc1ccc(-c2cc(C(F)F)n3ncc(C(=O)N4CCN(C)CC4)c3n2)cc1	35	?	?	-6%	-10%	-15%
N#Cc1ccc(-c2csc(NC(=O)/C=C/c3cccs3)n2)cc1	?	6%	10µM*	-13%	?	?
O=C(NNc1c2ccccc2nc2ccccc12)c1ccc(O)cc1	?	10µM*	-102%	?	5.8µM*	?
Cc1cccc(-n2nnc(-c3nc(-c4cccs4)no3)c2N)c1	53	/	/	?	/	/
CCN(CC)c1ncnc2c1ncn2Cc1c(Cl)cccc1Cl	-2	13µM*	5%	?	?	?
COc1ccc(OC)c(NC(=O)Nc2c(C)n(C)n(-c3ccccc3)c2=O)c1	1	/	/	7%[46.1 µM]	-6%[46.1 µM]	/
COC(=O)C1=C(c2ccc3ccccc3c2)C[C@@H]2CC[C@H]1N2C(=O)NC(C)C	-63*	-12%	-18%	/	/	?
COC(=O)C1=C(c2ccc(F)cc2F)C[C@@H]2CC[C@H]1N2C(=O)NCc1ccc(F)cc1	-9	?	4%	/	/	?
CCOC(=O)C1CCCN(C(=O)c2ccccc2Oc2ccccc2)C1 (stereo not drawn)	19	15%	1.3µM*	0%	?	-17%
Cc1ccc(C(=O)NNC(=O)C2CCN(Cc3ccccc3)CC2)cc1	56	-12%	30%	7%	?	4%
COc1ccc(Cl)cc1NC(=O)CN(C)CC(=O)Nc1c(C)n(C)n(-c2ccccc2)c1=O	0	3.5µM*	0%	/	/	-17%
COc1cc([N+](=O)[O-])cc(/C=N/NC(=O)C(C)Nc2cccc3ccccc23)c1O (stereo not drawn)	-61*	0%	36%	-8%	-29%	?
CCCCCCCCCCCCCCCC[N+](C)(C)C	-94*	?	2.9µM*	/	/	4.1µM*
CCn1cc2c(n1)-c1c(oc(C(=O)Nc3ccc(Br)cc3F)c1C)CC2	82	/	/	-24%[46.1 µM]	/	/
Cc1cc(C)cc(Nc2cc(-c3ccccc3)nc(C)n2)c1	-24	/	/	1%[46.1 µM]	?	/
CC(C)(C)C1CCC(=NNC(=O)CN(c2ccccc2)S(=O)(=O)c2ccccc2[N+](=O)[O-])CC1 (stereo not drawn)	-18	11%	11%	8%	4%	-16%
COC(=O)c1ccc(CSc2nnc(-c3ccncc3)o2)cc1	-68*	15%	12%	?	14%[46.1 µM]	14%
CCN(CC)S(=O)(=O)c1ccc2oc(C(=O)NCCN3CCOCC3)c(C)c2c1	-23	-2%	0%	?	1%[46.1 µM]	-21%
O=C(CCl)NCCCCCCCCCNC(=O)CCl	-100*	?	1.5µM*	?	8.9µM*	1.9µM*

Screening data from PubChem.
